In the supplement of paper PMC3334620:
In all, about 33,000 sequences were measured (“E-score (-0.5 to 0.5)”: median about -0.054, highest 2% from about 0.35 on). The list comes from a sample in which the highest values are over-represented; it also holds similar and randomly drawn sequences.

The sequences below were run against T1, Stb5 (UniProt P38699) (assay: PBM E-score (8-mer binding enrichment) (E-score (-0.5 to 0.5)); higher = stronger / more preferred TF binding). Conditions: protein concentration: 200 nM; construct: GST-full length.
T1 sequence: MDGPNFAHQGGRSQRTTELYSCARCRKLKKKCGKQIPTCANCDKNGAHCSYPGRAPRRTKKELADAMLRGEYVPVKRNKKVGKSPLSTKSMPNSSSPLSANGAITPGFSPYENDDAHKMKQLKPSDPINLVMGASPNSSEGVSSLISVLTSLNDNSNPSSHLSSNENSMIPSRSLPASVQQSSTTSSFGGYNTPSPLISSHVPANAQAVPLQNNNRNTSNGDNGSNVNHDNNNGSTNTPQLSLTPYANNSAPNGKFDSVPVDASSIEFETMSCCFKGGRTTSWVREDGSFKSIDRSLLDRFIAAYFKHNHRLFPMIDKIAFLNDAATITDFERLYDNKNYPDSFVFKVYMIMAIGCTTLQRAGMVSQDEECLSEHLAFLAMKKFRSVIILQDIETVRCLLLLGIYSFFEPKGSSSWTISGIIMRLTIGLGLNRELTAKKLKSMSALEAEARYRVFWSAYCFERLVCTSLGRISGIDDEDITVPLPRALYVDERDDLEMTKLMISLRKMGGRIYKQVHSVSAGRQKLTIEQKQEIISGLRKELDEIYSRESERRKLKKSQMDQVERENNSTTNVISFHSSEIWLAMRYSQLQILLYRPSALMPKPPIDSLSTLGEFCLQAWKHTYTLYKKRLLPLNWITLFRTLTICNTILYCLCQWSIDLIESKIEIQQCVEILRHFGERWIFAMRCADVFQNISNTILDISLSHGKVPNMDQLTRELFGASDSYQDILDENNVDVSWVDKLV
Protocol: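 Universal 'all 10-mer' protein binding microarrays (Agilent AMADID 015681) probed with GST-tagged S. cerevisiae TFs (full-length or DBD) made by in vitro transcription/translation (PURExpress), about 100-200 nM. Bound TF was detected with fluorescent anti-GST. Each ungapped 8-mer (which stands for itself and its reverse complement) is scored by the PBM enrichment score (E-score), a modified Wilcoxon-Mann-Whitney statistic from -0.5 to +0.5, computed with the Universal PBM Analysis Suite. Scale: above 0.35 generally sequence-specific binding.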

Row | Sequence | PBM E-score
1 | AACCCCCA | -0.0755
2 | AGGGCTCA | -0.23
3 | CAGACCGC | 0.272
4 | GCGGTGGA | 0.177
5 | ATCAAAGA | -0.248
6 | CTCACCGC | 0.164
7 | CAACCCGG | 0.0495
8 | TAAATGCA | -0.18
9 | CAGGCCGG | 0.11
10 | ATAACTCG | 0.0637
11 | CGGTATCA | 0.364
12 | CACCGCAA | 0.368
13 | ACCCCCCC | -0.295
14 | AAGGCCCG | 0.359
15 | ATCGGGGG | 0.289
16 | CAGACACC | 0.0808
17 | AAACAGAG | -0.197
18 | AGGCGATC | -0.302
19 | AGCCCCGG | 0.404
20 | CGACACCA | 0.0464
21 | CACGACGG | 0.168
22 | CGGCGGAG | 0.347
23 | TGACGTCA | 0.158
24 | AATTCCTA | -0.258
25 | TCCGACGA | 0.252

Row | Sequence | PBM E-score
26 | AGGTTTTA | 0.0721
27 | AGGCAACC | -0.251
28 | TAGTCCGA | 0.309
29 | AGCGGCTG | 0.0872
30 | CCGACCGG | 0.382
31 | ACGGCAAG | -0.121
32 | ATTGAAAT | -0.0501
33 | AGCGGGGA | 0.375
34 | GCGCGGCA | 0.237
35 | AACGGATC | 0.16
36 | AATTGCCA | -0.27
37 | AACACTAA | -0.111
38 | ATCAACGA | 0.0713
39 | GGGGGCTA | 0.0408
40 | CCCCGATC | 0.374
41 | ATAGACCA | -0.188
42 | ATCTCCGC | 0.406
43 | AACGCCTC | -0.064
44 | ACCTGAAA | -0.098
45 | AACCGCTG | 0.0244
46 | ACCCTGAC | -0.0664
47 | ATCGGTTG | 0.0401
48 | CAGTTCCG | 0.0961
49 | AGCGGGAT | 0.25
50 | CGGCCCTA | 0.426

Row | Sequence | PBM E-score
51 | GAGAGTGA | -0.349
52 | CACAGCTA | -0.125
53 | ACCGGGCT | 0.38
54 | CGCCTGTC | -0.0556
55 | CAAGAGAC | -0.146
56 | AATATCCA | -0.00669
57 | GTTCGATA | -0.036
58 | TCGAATCA | -0.163
59 | ACACACCT | -0.0405
60 | CGCTTGGA | -0.0324
61 | CCCGCGCG | 0.342
62 | ACACCGCC | 0.459
63 | ACCCGTGC | -0.0288
64 | CAGAGGGA | -0.261
65 | ACACCGCT | 0.419
66 | AGACCCCC | -0.165
67 | ACCGCTAA | 0.263
68 | CCTGAAGG | -0.14
69 | ACTCCGGA | 0.355
70 | AGGGGTAA | -0.249
71 | TAGTCGAA | -0.0837
72 | CCCAACCA | -0.0714
73 | AGTCTGTG | -0.27
74 | AGACTTAA | -0.288
75 | GGGCCATA | 0.0906

Row | Sequence | PBM E-score
76 | AGCGGTGG | 0.346
77 | CTATCCGC | 0.0573
78 | AGCCCGAT | 0.328
79 | GGAACAGA | -0.104
80 | CGACCAGC | 0.128
81 | TAGCGGCA | 0.372
82 | ACGGCGTA | 0.0801
83 | AACATCCG | 0.359
84 | CTCGTTTC | -0.214
85 | AACCGGTA | 0.261
86 | CGTCTTAA | -0.0278
87 | GCACTCTA | -0.0909
88 | GGGTTTTA | 0.322
89 | ACGGCGTG | 0.208
90 | CGGTCCTC | 0.16
91 | TAGCAGCA | -0.233
92 | CTGCCCGC | 0.06
93 | CATACTGG | -0.062
94 | AGGAGCAC | -0.252
95 | AATGCCGA | 0.419
96 | ATACCGAG | 0.224
97 | ATCGGCAT | 0.363
98 | CCATTCTC | -0.126
99 | CGGTTCAG | -0.0792
100 | CACCAACG | 0.0702

Row | Sequence | PBM E-score
101 | ACCGCTCG | 0.357
102 | ATCGGCAG | 0.219
103 | GACGGTGC | 0.392
104 | CGAATTGA | -0.12
105 | ACTCGACT | -0.224
106 | CAGGCCGC | 0.187
107 | CAGCCGCG | 0.0138
108 | GAGCTCAA | 0.0147
109 | GCAATGCA | -0.0992
110 | TCGAAACA | -0.233
111 | CGGTCCGA | 0.389
112 | TGCCTTAA | -0.192
113 | GGACTTAC | 0.358
114 | AAGGCGCT | 0.109
115 | ATTATACG | 0.173
116 | AGGCCTCA | -0.264
117 | CGGCGCGA | 0.373
118 | AGGTCCGG | 0.382
119 | CGTCTAAC | 0.0919
120 | ACCCCCGG | 0.336
121 | AAGTCCGC | 0.46
122 | CGTACCGA | 0.205
123 | GACCGTTA | 0.278
124 | GCGTCATA | -0.0207
125 | TGTGGGAA | -0.16

Row | Sequence | PBM E-score
126 | ATATACCC | 0.371
127 | CTTTCACA | -0.0931
128 | AACCCGCT | 0.222
129 | GTTTGGGA | -0.2
130 | GAGCGGAA | 0.308
131 | AGACCGAA | 0.236
132 | GGTTCCGA | 0.126
133 | TAGCCCGA | 0.171
134 | AACACCCA | -0.0193
135 | GCGGTGCA | 0.259
136 | GGGATATA | 0.272
137 | ACTCGGCA | 0.00054
138 | AATTGGCC | -0.224
139 | CACACCGA | 0.344
140 | AATCGCGT | -0.00793
141 | CCTAGGTC | -0.15
142 | ATATCACA | -0.0666
143 | CGGACCGA | 0.4
144 | CCTTGGCA | -0.227
145 | CCCTATAG | -0.104
146 | AAAACGGC | 0.21
147 | AAGCGCCA | -0.0397
148 | AAAGGACT | -0.0879
149 | CGCCGTTA | 0.356
150 | GGGTGACA | 0.0889

Row | Sequence | PBM E-score
151 | CGTTCGGA | 0.243
152 | GGGACATA | 0.132
153 | ATAAAGCC | 0.359
154 | ACTCCATG | -0.0336
155 | GAAGTTCA | -0.189
156 | ATACCGAT | 0.353
157 | CTGCAGCC | -0.218
158 | ACCGCCCG | 0.345
159 | AGCCGCGC | 0.173
160 | ATACTCCA | -0.199
161 | GGTGATAA | 0.415
162 | GGGACCTA | 0.138
163 | CAGGCCGA | 0.153
164 | AGCGCCTC | -0.0428
165 | CACCTGTA | -0.208
166 | AAACCCGC | 0.414
167 | CGTGCCGA | 0.212
168 | TACTACAA | -0.0615
169 | CCTTGGTA | 0.0875
170 | GAACCGGC | 0.213
171 | AAAAGGGT | -0.27
172 | AAGTAGGT | 0.00443
